Calls of active or inactive are those of the source.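 How the source made its calls, unless noted: active means compounds lowering colon cancer cell viability after pretreatment blocking the GSK3B kinase; inactive means the rest.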
What was measured:
[1] = stimulators of nuclear beta-catenin in C2C12, primary screen, imaging, WNT3A-conditioned medium, mouse C2C12, NPC library (AID 1117326; in the data active means nuclear beta-catenin stimulation mostly above about 4.2%, no sharp cut-off; inactive means mostly below about 10%; further: reference of the scale not given here); conditions: stronger effect = higher value
[2] = stimulators of insulin release from INS-1E, primary screen, cell-based, 5 mM glucose, NPC library (AID 1117329;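 active means compound raises insulin release from rat beta cells at 5 mM glucose, no numeric limit stated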; further: reference of the scale not given here); conditions: rat INS-1E insulin secretion, at 10 µM, stronger effect = higher value
[3] = growth inhibition of GSK3B-pretreated HCT116 cells – cell-based, CellTiter-Glo, 0.2 to 20 µM (AID 1117336); conditions: HCT116 viability after GSK3B inhibitor, at 20 µM, stronger effect = higher value
[4] = inhibition of endothelial tube formation, primary screen, imaging, VEGF stimulated, CD31 staining, tube area, NPC library (AID 1117340;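 active means compound that reduces growth-factor-driven endothelial tube area in a mixed cell culture, no cutoff stated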); conditions: VEGF-stimulated ADSC/ECFC co-culture, at 10 µM, stronger effect = higher value
[5] = glucagon-like peptide 1 release enhancers, primary assay, NCI-H716 cell line, NPC library (AID 1117341;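 active means compound raises GLP1 secretion from the human gut endocrine cells, with no numeric limit stated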; further: reference of the scale not given here); conditions: NCI-H716 cells, at 10 µM, stronger effect = higher value
[6] = HCT116 colon cancer cell growth inhibition, primary screen, CellTiter-Glo luminescence, NPC library (AID 1117342;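 active means compounds that lower survival of HCT116 colon cancer cells in the luminescence readout, no numeric limit stated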); conditions: at 20 µM (top of the series)
[7] = CellTiter-Glo luminescent readout of SW480 viability loss, NPC library primary (AID 1117343;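 active means compounds that lower viability of the colon cancer cells in the luminescence readout, with no numeric limit stated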); conditions: CellTiter-Glo luminescence; at 20 µM (top of the series)
[8] = decreased DLD-1 cellular survival, CellTiter-Glo luminescent readout, NPC compound collection, primary HTS (AID 1117346;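 active means compounds that lower survival of DLD-1 colon cancer cells in the luminescence readout, no cutoff given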); conditions: DLD-1 viability, CellTiter-Glo luminescence; at 20 µM (top of the series)

Cc1nc([N+](=O)[O-])cn1-c1ccc([N+](=O)[O-])cc1
-2.2%: nuclear beta-catenin stimulation ([1]; stimulation, at 2 µM)
inactive: nuclear beta-catenin stimulation ([1]; at 10 µM) -0.1% | insulin secretion stimulation [2] 2% | viability decrease [3] -6.7% | tube area decrease [4] 3.8% | GLP1 secretion stimulation [5] 3.6% | inhibition of viability [6] 18.2% | viability decrease (inhibition) [7] 10.4% | viability decrease (inhibition) [8] -13.5%

CC(=O)Oc1ccc(C(=C2CCCCC2)c2ccc(OC(C)=O)cc2)cc1
inactive: nuclear beta-catenin stimulation ([1]; at 10 µM) 0.2% | insulin secretion stimulation [2] -0.3% | tube area decrease [4] 4.9% | GLP1 secretion stimulation [5] 7.4%
active: viability decrease [3] 109% | inhibition of viability [6] 112% | viability decrease (inhibition) [7] 130% | viability decrease (inhibition) [8] 102%
1.4%: nuclear beta-catenin stimulation ([1]; stimulation, at 2 µM)

Clc1ccccc1-c1nc(-c2ccncc2)no1
inactive: nuclear beta-catenin stimulation ([1]; at 10 µM) -0.3% | insulin secretion stimulation [2] -2.3% | viability decrease [3] 3.6% | tube area decrease [4] 23.5% | GLP1 secretion stimulation [5] -2.9% | inhibition of viability [6] 18.1% | viability decrease (inhibition) [7] 8.4% | viability decrease (inhibition) [8] -2.9%
0.5%: nuclear beta-catenin stimulation ([1]; stimulation, at 2 µM)

CC(C=CC1=C(C)CCCC1(C)C)=CC=CC(C)=CC(=O)Oc1c(C)c(C)c2c(c1C)CC[C@@](C)(CCC[C@H](C)CCC[C@H](C)CCCC(C)C)O2
inactive: nuclear beta-catenin stimulation ([1]; at 10 µM) 2.1% | insulin secretion stimulation [2] 2.9% | viability decrease [3] 2.5% | tube area decrease [4] -4.2% | GLP1 secretion stimulation [5] 2.3% | inhibition of viability [6] 32.1% | viability decrease (inhibition) [7] -36.9% | viability decrease (inhibition) [8] 4%
2.2%: nuclear beta-catenin stimulation ([1]; stimulation, at 2 µM)

CC1(C)CO[C@@H](CC(=O)O)CN1
0.1%: nuclear beta-catenin stimulation ([1]; stimulation, at 2 µM)
inactive: nuclear beta-catenin stimulation ([1]; at 10 µM) -0.7% | insulin secretion stimulation [2] 0.5% | viability decrease [3] -0.8% | tube area decrease [4] -11.6% | GLP1 secretion stimulation [5] -0.1% | inhibition of viability [6] 7.17% | viability decrease (inhibition) [7] -7% | viability decrease (inhibition) [8] -1%

CC(C)C[C@@H]1[C@H](c2ccccc2)OC(=O)N1CCCN1CCCCCC1
active: inhibition of viability [6] 56.3%
inactive: nuclear beta-catenin stimulation ([1]; at 10 µM) 1.3% | insulin secretion stimulation [2] 15% | viability decrease [3] 21.1% | tube area decrease [4] 8% | GLP1 secretion stimulation [5] 5.9% | viability decrease (inhibition) [7] 19.9% | viability decrease (inhibition) [8] 18.3%
1.6%: nuclear beta-catenin stimulation ([1]; stimulation, at 2 µM)

Nc1ccncc1N
inactive: nuclear beta-catenin stimulation ([1]; at 10 µM) 0.2% | insulin secretion stimulation [2] -0.7% | viability decrease [3] -2.2% | tube area decrease [4] -31% | GLP1 secretion stimulation [5] 3.3% | inhibition of viability [6] 3.4% | viability decrease (inhibition) [7] 7.7% | viability decrease (inhibition) [8] 6.9%
0.5%: nuclear beta-catenin stimulation ([1]; stimulation, at 2 µM)

COc1cc2c(cc1OC)CN(C(=O)[C@H](C)N[C@@H](CCc1ccccc1)C(=O)O)[C@H](C(=O)O)C2
inactive: nuclear beta-catenin stimulation ([1]; at 10 µM) -0.2% | insulin secretion stimulation [2] 0.4% | viability decrease [3] -9.2% | tube area decrease [4] 14.8% | GLP1 secretion stimulation [5] -1.8% | inhibition of viability [6] 7.6% | viability decrease (inhibition) [7] -3.9% | viability decrease (inhibition) [8] -16.7%
-2.5%: nuclear beta-catenin stimulation ([1]; stimulation, at 2 µM)

CCCCCC(N)=O
inactive: nuclear beta-catenin stimulation ([1]; at 10 µM) 1.3% | insulin secretion stimulation [2] -1.1% | viability decrease [3] -27.2% | tube area decrease [4] 8.8% | GLP1 secretion stimulation [5] 0.3% | inhibition of viability [6] 2.8% | viability decrease (inhibition) [7] 44.1% | viability decrease (inhibition) [8] -11.8%
2.1%: nuclear beta-catenin stimulation ([1]; stimulation, at 2 µM)

C=CCNCCCCCC[N+](C)(C)C
inactive: nuclear beta-catenin stimulation ([1]; at 10 µM) -1.4% | insulin secretion stimulation [2] -0.9% | viability decrease [3] -5.7% | tube area decrease [4] -1.9% | GLP1 secretion stimulation [5] -0.6% | inhibition of viability [6] -3.1% | viability decrease (inhibition) [7] -2.3% | viability decrease (inhibition) [8] -2.3%
0.4%: nuclear beta-catenin stimulation ([1]; stimulation, at 2 µM)

N#CC1(c2ccc(F)cc2)CCC(=O)CC1
inactive: nuclear beta-catenin stimulation ([1]; at 10 µM) -0.7% | insulin secretion stimulation [2] 2.2% | viability decrease [3] 5.9% | tube area decrease [4] 0.9% | GLP1 secretion stimulation [5] 1.7% | inhibition of viability [6] 8.6% | viability decrease (inhibition) [7] 3.1% | viability decrease (inhibition) [8] -1.9%
-2.1%: nuclear beta-catenin stimulation ([1]; stimulation, at 2 µM)

CCc1oc2ccccc2c1C(=O)c1cc(I)c(O)c(I)c1
inactive: nuclear beta-catenin stimulation ([1]; at 10 µM) 4.9% | insulin secretion stimulation [2] -1.6% | GLP1 secretion stimulation [5] -3.6%
0.4%: nuclear beta-catenin stimulation ([1]; stimulation, at 2 µM)
active: viability decrease [3] 98.7% | tube area decrease [4] 108% | inhibition of viability [6] 99% | viability decrease (inhibition) [7] 101% | viability decrease (inhibition) [8] 102%

Cc1c(C)c2c(c(C)c1OC(=O)c1cccnc1)CC[C@@](C)(CCC[C@H](C)CCC[C@H](C)CCCC(C)C)O2
-0.2%: nuclear beta-catenin stimulation ([1]; stimulation, at 2 µM)
inactive: nuclear beta-catenin stimulation ([1]; at 10 µM) -0.1% | insulin secretion stimulation [2] -0.2% | viability decrease [3] 13.1% | tube area decrease [4] -9.8% | GLP1 secretion stimulation [5] 5.5% | inhibition of viability [6] -2.9% | viability decrease (inhibition) [7] -20.2% | viability decrease (inhibition) [8] -13.8%

CCCc1ccc(C(=O)O)cc1
2.4%: nuclear beta-catenin stimulation ([1]; stimulation, at 2 µM)
inactive: nuclear beta-catenin stimulation ([1]; at 10 µM) -2% | insulin secretion stimulation [2] 0.6% | viability decrease [3] -19.9% | tube area decrease [4] 0.8% | GLP1 secretion stimulation [5] 1.1% | inhibition of viability [6] 7.9% | viability decrease (inhibition) [7] 12.9% | viability decrease (inhibition) [8] 11.8%

Cc1ncc(C[n+]2csc(CCOP(=O)(O)O)c2C)c(N)n1
-0.6%: nuclear beta-catenin stimulation ([1]; stimulation, at 2 µM)
inactive: nuclear beta-catenin stimulation ([1]; at 10 µM) 0.8% | insulin secretion stimulation [2] -0.4% | viability decrease [3] -15.6% | tube area decrease [4] -8.2% | GLP1 secretion stimulation [5] 1% | inhibition of viability [6] -0.4% | viability decrease (inhibition) [7] -13.2% | viability decrease (inhibition) [8] 17.1%

C[C@H](CCC(=O)O)[C@H]1CC[C@H]2[C@@H]3CC[C@@H]4C[C@H](O)CC[C@]4(C)[C@@H]3C[C@H](O)[C@]12C
active: inhibition of viability [6] 57% | viability decrease (inhibition) [8] 9.8%
-1.1%: nuclear beta-catenin stimulation ([1]; stimulation, at 2 µM)
inactive: nuclear beta-catenin stimulation ([1]; at 10 µM) -0.7% | insulin secretion stimulation [2] 1% | viability decrease [3] 37.6% | tube area decrease [4] 0% | GLP1 secretion stimulation [5] -5% | viability decrease (inhibition) [7] 35.7%
